The values that follow come from PubChem BioAssay AID624288 (National Center for Advancing Translational Sciences (NCATS), 2012).

The structures appear in SMILES notation. The whole screen tested about 340,000 compounds, of which about 1,400 (0.41%) were called active. Where a call stands in place of a potency, no number is given. Roughly 4% stayed inconclusive and do not appear here. Calls follow the shape of the full dose curve; cell line not stated here. For the sample, actives were picked, then their nearest neighbours and some compounds at random.
Potency is read from the fitted curve at half-maximal effect.

The nature of this test: qHTS for Antagonists of gsp, the Etiologic Mutation Responsible for Fibrous Dysplasia/McCune-Albright Syndrome: qHTS. Also: nearly all actives have a fitted effect of over 65% in size. To be noted: gsp-mutant cells, cAMP HTRF, 30 min; series mostly up to 76.9 µM. The method, boiled down:
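Measurement of cellular cAMP by homogeneous time-resolved fluorescence following a 30 min compound exposure at 37C. The PDE inhibitor […] was present throughout; the assay buffer was DPBS with 0.05% BSA and 0.005% Tween 20.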
Turning to `C=C(C)C(=O)Nc1cccc(C(C)=O)c1`, the Potency result was “inactive”.

For the compound `COc1ccc2nc(N3C(=O)C(O)=C(C(=O)c4ccco4)C3c3ccco3)sc2c1` (stereo unspecified), the Potency entry was “inactive”.

With `COc1ccc(-c2nc(CCNC(=O)c3ccc(Br)o3)cs2)cc1`, the Potency was 44.7 µM (active).

Regarding `COc1cc(/C=N/NC(=O)c2ccc(N3CCCC3=O)cc2)ccc1O`, the Potency entry is “inactive”.

Regarding `CC(=O)Nc1ccc(C(=O)Nc2cc(S(=O)(=O)N3CCOCC3)ccc2N2CCOCC2)cc1`, the Potency entry was “inactive”.

Regarding `NS(=O)(=O)c1cccc(NC(=O)CSc2nc3ccccc3n2-c2ccccc2)c1`, the Potency is 28.2 µM (active).

Consider `O=C(O)c1ccc(S(=O)(=O)c2ccccc2)s1`, for which the Potency result is “inactive”.

Turning to `O=C(O)C(=Cc1ccccc1[N+](=O)[O-])c1ccccc1`, the Potency result is “inactive”.

As for `Cc1cc(N2C(=O)C(=O)/C(=C(/O)c3ccccc3)C2c2cccc(Br)c2)no1` (stereo unspecified), the Potency entry was “inactive”.

In the case of `c1ccc(CNc2ncnc3[nH]ncc23)cc1`, the Potency result was “inactive”.

With `COc1ccccc1CNC(=O)CCn1c(=O)sc2ccccc21`, the Potency result is “inactive”.

Turning to `O=C(O)c1ccccc1NC(=O)c1ccccc1-c1ccccc1C(=O)O`, the Potency result was “inactive”.

On to `O=C(CCNC(=O)c1ccccc1)Nc1nc2ccccc2s1`, for which the Potency entry is “inactive”.

For `Cc1nnc(SCC(=O)Nc2cccc(N)c2)n1-c1ccccc1`, the Potency result is “inactive”.

With `CCSc1nsc(NC(=O)Nc2ccccc2OC)n1`, the Potency result was “inactive”.

For the compound `COc1ccc(-n2cnnc2SCC(=O)Nc2cccc(S(N)(=O)=O)c2)cc1`, the Potency entry was “inactive”.

With `O=C(O)c1ccc(-n2nc(-c3ccccc3)c3ccccc3c2=O)cc1`, the Potency was 44.7 µM (active).

Regarding `CC(C)(C)S(=O)(=O)N1Cc2cc(CO)cc(CCO)c2[C@H]1CCO`, the Potency entry was “inactive”.

For `COc1ccc(-c2nn(-c3ccccc3)cc2/C=C2/SC(=S)N(CCCC(=O)O)C2=O)c(C)c1`, the Potency was 31.6 µM (active).

Take `O=C(CCc1ccccc1)Nc1ncc([N+](=O)[O-])s1`: the Potency entry is “inactive”.

In the case of `Fc1ccccc1/C=N/n1c(-c2cccnc2)n[nH]c1=S`, the Potency is 28.2 µM (active).

For the compound `O=C(NN=Cc1ccccc1O)NN=Cc1ccccc1O`, the Potency entry is “inactive”.

For the compound `COc1ccc(-c2oc3ncn(Cc4ccco4)c(=N)c3c2-c2ccc(OC)cc2)cc1`, the Potency is 50.1 µM (active).

In the case of `CCc1ccc(NC(=O)Nc2ccncc2)cc1`, the Potency result is “inactive”.

`COC(C[C@@H](O)C[C@@H](O)[C@H](C)OCc1ccccc1)OC`: the Potency entry was “inactive”.

For `CCN(C(=O)C1CCCN(c2nc(-c3ccc(OC)cc3)no2)C1)c1ccc(OC)cc1` (stereo unspecified), the Potency was 35.5 µM (active).

Regarding `C=CCCC(=O)N1C[C@H]2CON(C)[C@H]2C[C@H]1c1cccc(Nc2ccccc2)c1`, the Potency entry was “inactive”.

On to `CCOc1cc(C(=O)N(Cc2ccccc2)c2ccc(C)cc2)ccc1OCC(=O)N1CCOCC1`, for which the Potency result was “inactive”.

Take `CCN(CC)C(=O)c1sc(NC(=O)c2ccco2)c(C#N)c1C`: the Potency entry was “inactive”.

As for `COc1ccc(CNCCCNCc2ccc(OC)c(OC)c2)cc1OC`, the Potency entry was “inactive”.

On to `O=C(NC(Nc1nc2ccc([N+](=O)[O-])cc2s1)(C(F)(F)F)C(F)(F)F)c1ccccc1`, for which the Potency is 3.98 µM (active).

As to `COC(C[C@@H](O)C[C@H](O)[C@H](C)OCc1ccccc1)OC`, the Potency is 50.1 µM (active).

For the compound `CN(C(=O)c1ccc(NC(=O)Cc2cccc(NC(=O)C3CCN(C(=O)c4ccccc4)CC3)c2)cc1)C1CC1`, the Potency result is “inactive”.

Take `CNc1nc(=O)n(C2CCCO2)cc1C` (stereo unspecified): the Potency entry was “inactive”.

Turning to `CSc1nsc(NC(=O)Nc2ccccc2)n1`, the Potency result was “inactive”.

As for `CC(=O)OCC(COC(C)=O)OC(C)=O`, the Potency is 35.5 µM (active).

As for `O=c1c2ccccc2ncn1CCc1ccncc1`, the Potency entry is “inactive”.

For `Cc1ccc(SCC(=O)N2CCN(c3ccc(F)cc3)CC2)cc1`, the Potency result is “inactive”.

`Oc1cccc(C2c3[nH]c4ccccc4c3CCN2Cc2cnn(-c3ccccc3)c2)c1` (stereo unspecified): the Potency result is “inactive”.

Turning to `NC(=O)c1ccc(N2CCCC2)nc1`, the Potency entry is “inactive”.

Turning to `Cc1ccc(C)c(OCCC(=O)Nc2cccc(S(=O)(=O)N3CCCC3)c2)c1`, the Potency entry is “inactive”.

Regarding `Cc1ccc2oc(=O)ccc2c1`, the Potency entry is “inactive”.

On to `O=C1NC(c2ccccc2)Cc2ccncc21` (stereo unspecified), for which the Potency result is “inactive”.

As for `CC(=O)N1CCCc2cc(S(=O)(=O)N3CCCC(C(=O)NCc4ccc(Cl)cc4)C3)ccc21` (stereo unspecified), the Potency result was “inactive”.

For `CC/C(=C\c1ccc(Cl)cc1)c1ccncc1`, the Potency result is “inactive”.

Regarding `CC(=O)N1CCCc2cc(S(=O)(=O)N3CCCC(C(=O)N4CCN(c5cccc(Cl)c5)CC4)C3)ccc21` (stereo unspecified), the Potency is 28.2 µM (active).

Regarding `O=C1NCC(Nc2ccccc2)C(=O)N1` (stereo unspecified), the Potency entry was “inactive”.

On to `COc1ccc(NC(=O)N2CCCC(c3nc(-c4ccc(F)cc4)no3)C2)cc1` (stereo unspecified), for which the Potency entry is “inactive”.

For `O=C(Nc1ccccc1)c1ccc2c(c1)OCCCO2`, the Potency entry was “inactive”.

Consider `O=C(NN=Cc1ccc([N+](=O)[O-])cc1)C1CC1`, for which the Potency result is “inactive”.

Regarding `CN(C)/N=C/c1cc(Cl)cc([N+](=O)[O-])c1O`, the Potency result was “inactive”.

With `Cc1ccccc1OCC(=O)Nc1ccc2c(c1)ncn2C`, the Potency entry is “inactive”.

For `COc1ccc(/C=C2/CCCc3ccccc3C2=O)cc1`, the Potency entry is “inactive”.

In the case of `CC(C)Cn1cnc2c(SCc3ccc(Cl)cc3)nc(N)nc21`, the Potency entry was “inactive”.

On to `CC(=O)Oc1ccc(OC(C)=O)c2c1C1C=CC2CC1`, for which the Potency entry is “inactive”.

Take `CCOc1ccc(NC(=O)c2nc(SCC)ncc2Cl)cc1`: the Potency result is “inactive”.

Take `Cc1ccccc1OCC(=O)Nc1ccc(S(=O)(=O)N2CCOCC2)cc1`: the Potency entry is “inactive”.

For `CCCc1ccc(-c2c(C)sc(NC(=O)c3ccnn3C)c2C#N)cc1`, the Potency is 20 µM (active).

With `Cc1ccc(NC(=O)Nc2cccnc2)cc1`, the Potency entry was “inactive”.

Take `CC(C)OC(=O)c1ccc(NCc2cc(O)ccc2O)cc1Cl`: the Potency entry was “inactive”.

As for `CCOC(=O)N1CCN(C(=O)CN(c2ccc(C)c(C)c2)S(=O)(=O)c2ccccc2)CC1`, the Potency result is “inactive”.

As for `Cn1nccc1CNC(=O)c1ccnn1C`, the Potency entry was “inactive”.

As to `CC(=O)OC1CCC2(C)C(=CCC3C4CC(=O)N(O)C(=O)C4(C)CCC32)C1` (stereo unspecified), the Potency result was “inactive”.

Turning to `Cc1[nH]n(-c2cccc(Cl)c2)c(=O)c1-c1ccc(Cl)cc1`, the Potency was 28.2 µM (active).

As to `COC(=O)CC(CC(=O)OC)n1cccc1`, the Potency entry is “inactive”.

In the case of `Cc1ccc(C)c(S(=O)(=O)N(C)c2ccc(OC(=O)C3CCN(C(=O)c4ccc(F)cc4)CC3)cc2)c1`, the Potency entry is “inactive”.

For `Cc1cccc(NC(=S)N2CCC(C(=O)c3ccc(F)cc3)CC2)c1`, the Potency result is “inactive”.

On to `COc1ccc(C(=O)OCC(=O)c2ccc(C)c(S(=O)(=O)N3CCOCC3)c2)cc1OC`, for which the Potency was 28.2 µM (active).

Consider `Cc1nc(Nc2ccccc2C)c2cnn(C)c2n1`, for which the Potency entry was “inactive”.

Regarding `c1ccc(CCc2ccccn2)cc1`, the Potency entry was “inactive”.

As for `O=S(=O)(c1ccc(NC(=S)NN=C(C2CC2)C2CC2)cc1)N1CCOCC1`, the Potency result is “inactive”.

Take `CSc1ncnc2c1ncn2CC(=O)C1CCC2C3CCC4=CC(=O)CCC4(C)C3CCC12C` (stereo unspecified): the Potency was 31.6 µM (active).

`O=C(Nc1c(Br)cc2c(c1Br)Cc1cc([N+](=O)[O-])ccc1-2)C(Cl)Cl`: the Potency result was “inactive”.

Take `COC(=O)Cn1nc(-c2ccccc2)c2cc(Cl)ccc21`: the Potency is 31.6 µM (active).

On to `CCc1nc(C)cn1S(=O)(=O)c1cc(OC)c(C)cc1C`, for which the Potency was 31.6 µM (active).

Consider `O=[N+]([O-])c1cc([N+](=O)[O-])c(Oc2cc(F)cc(F)c2F)cc1NN1CCCCC1`, for which the Potency is 11.2 µM (active).

For `COC(C[C@H](O)CC(=O)[C@@H](C)OCc1ccccc1)OC`, the Potency entry is “inactive”.

As to `O=C(Nc1nnc(S(=O)(=O)N2CCOCC2)s1)c1cccc(Br)c1`, the Potency was 44.7 µM (active).

For the compound `COCCSc1nnc(NC(=O)CCS(=O)(=O)Cc2ccccc2)s1`, the Potency entry is “inactive”.

Turning to `CCCc1cc(=O)n2[nH]c(C)c(-c3ccc(Cl)cc3)c2n1`, the Potency result was “inactive”.

`O=C(Nc1ccc2ccccc2c1)Nc1ccc2snnc2c1`: the Potency is 31.6 µM (active).

Turning to `COc1ccc(CNCCCn2cnc3c(OCc4ccccc4)ncnc32)cc1`, the Potency entry is “inactive”.

Turning to `Cc1ccccc1OCC(=O)Nc1ccc(N2CCN(C(=O)C(C)C)CC2)c(Cl)c1`, the Potency was 31.6 µM (active).

With `O=C(Nc1cccc(Br)c1)C1CC(=O)N(C2CCCC2)C1` (stereo unspecified), the Potency result is “inactive”.

In the case of `COc1ccc(-c2ccc3c(c2)C2CC3CCN2CCC#N)cc1` (stereo unspecified), the Potency result is “inactive”.

`Cc1cccc(NC(=O)c2nc(S(=O)(=O)Cc3ccccc3)ncc2Cl)c1`: the Potency result is “inactive”.

Take `O=S(=O)(O)c1cc2onnc2c2ccccc12`: the Potency entry was “inactive”.

In the case of `N=C1C(c2nc3ccccc3s2)=C(O)CN1NC(=O)c1ccc([N+](=O)[O-])cc1`, the Potency entry was “inactive”.

On to `O=C1C(Cl)=C(Oc2ccccc2)C(=O)c2ccccc21`, for which the Potency is 39.8 µM (active).

Take `NC(=O)c1ncn([C@@H]2O[C@H](CN=C3NS(=O)(=O)c4ccccc43)[C@@H](O)[C@H]2O)n1`: the Potency entry is “inactive”.

For `O=[N+]([O-])c1ccc(N=NNc2ccc([N+](=O)[O-])cc2)cc1`, the Potency result is “inactive”.

For the compound `CSCCC(NC(=O)COc1ccccc1)C(=O)N1CCN(c2cccc(C(F)(F)F)c2)CC1` (stereo unspecified), the Potency result is “inactive”.

In the case of `CC(NC(=O)CCC(=O)N1CCN(S(=O)(=O)c2ccc(Cl)cc2)CC1)c1ccccc1` (stereo unspecified), the Potency entry was “inactive”.

Turning to `N#Cc1c(-c2ccccc2)nc(SCc2ccc([N+](=O)[O-])cc2)[nH]c1=O`, the Potency entry was “inactive”.

Consider `CC1CCCCC1NCC(=O)Nc1ccccc1C(=O)Nc1ccccc1` (stereo unspecified), for which the Potency result was “inactive”.

Consider `Cc1nnc(NC(=O)c2ccc3nccnc3c2)s1`, for which the Potency entry was “inactive”.

On to `O=C1CC(c2ccccc2)C(=O)N2C(=O)CC(c3ccccc3)C(=O)N12` (stereo unspecified), for which the Potency entry was “inactive”.

On to `COc1cccc(CNS(=O)(=O)c2ccc3c(c2)CC(C)N3C(=O)C2CCC2)c1` (stereo unspecified), for which the Potency result is “inactive”.

With `O=C(CC(=O)c1cccnc1)c1ccccc1`, the Potency result was “inactive”.

Take `CCc1ccccc1NC(=O)c1ccc2snnc2c1`: the Potency result was “inactive”.

Turning to `COc1cccc(C=CC(=O)C=CC=Cc2ccccc2)c1`, the Potency entry was “inactive”.

`Cc1nn(-c2ccccc2)c(C)c1NC(=O)COC(=O)c1cc(Cl)ccc1O`: the Potency entry was “inactive”.

Regarding `CCN1CCN(Cc2c(O)ccc3c(=O)c(-c4ccc(OC)c(OC)c4)c(C(F)(F)F)oc23)CC1`, the Potency result is “inactive”.

Take `COc1cc2c(cc1OC)C(Cc1cc(OC)c(OC)cc1[N+](=O)[O-])=NCC2`: the Potency entry is “inactive”.

For `NC(CSC1(c2ccccc2)c2ccccc2-c2ccccc21)C(=O)O` (stereo unspecified), the Potency result was “inactive”.

As for `Cc1nn(-c2ccccc2)c(C)c1NC(=O)CCl`, the Potency entry is “inactive”.
